The record followed here is the OligoGym collection.
Also: reference of the scale not given here.

One assay has as its target SOCS2. The experiment in a line: pooled miR-30 sensor sort-seq; sequence = guide strand. The note with it: shRNA.
As to TATTGTTAGTAGGTAGTCTGAA, the sensor-assay potency score (higher = more potent) was 0.147.

In turn, TTCGAAGATTAGTTGGTCCAGC displayed a sensor-assay potency score (higher = more potent) of 0.103.

In the case of TTCTCTTTTACATAGCTGCATT, the sensor-assay potency score (higher = more potent) is -0.899.

On to TAGTAGGTAGTCTGAATGCGAG, for which the sensor-assay potency score (higher = more potent) was -0.794.

Regarding TTAGTAGGTAGTCTGAATGCGA, the sensor-assay potency score (higher = more potent) is -0.295.

As for TTGCACATCTGAACATAGTAGT, the sensor-assay potency score (higher = more potent) is 0.207.

Consider TTTTCCGTCTTGGTATTCGATT, for which the sensor-assay potency score (higher = more potent) is -1.45.

With TTAAGCTTGGATTTGACACATA, the sensor-assay potency score (higher = more potent) was -1.

Consider TAATCTTTTAGTCTTGTTGGTA, for which the sensor-assay potency score (higher = more potent) was -0.175.

Take TTTGGCTTCATTAACAGTCATA: the sensor-assay potency score (higher = more potent) was -0.491.

Take TATCCTTGCACATCTGAACATA: the sensor-assay potency score (higher = more potent) is -1.25.

On to TTAACAGTCATACTTCCCCAGT, for which the sensor-assay potency score (higher = more potent) is -1.23.

For the next assay, the target named is SOHLH2. Described as above. The note with it: shRNA.
TAGATTGTCAAACTGCGCCCAG: the sensor-assay potency score (higher = more potent) was -0.465.

TATATTTCACATAATCAACTGT had a sensor-assay potency score (higher = more potent) of 0.64.

As for TTTCTGTACAGTATCAGCCAGG, the sensor-assay potency score (higher = more potent) was -0.773.

TTCTCGAACTCTGACAACGAAG: the sensor-assay potency score (higher = more potent) was -1.44.

As to TTCAGTTAAAGCAATATCCATT, the sensor-assay potency score (higher = more potent) was -0.431.

Turning to TATCGTGTCTACATGGATCTTC, the sensor-assay potency score (higher = more potent) is 0.657.
